According to PubChem BioAssay (NCI):
This is part of a sample that, as a whole, favours compounds with a hit. Of some 83,000 tested, about 20% had one in any assay.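 Treatment: one concentration, 48 hours, 96-well format. Scoring: percent growth, with anything below 10 considered active.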 Values without a mark were called inactive. The source made the active and inactive calls.

tested on: NCI-H322M lung; test: NCI-60 one-dose screen, 48 h (100 = growth as untreated, 0 = no growth, -100 = all killed); conditions: 10 µM
Protocol: Growth inhibition of the NCI-H322M human Non-Small Cell Lung tumor cell line is measured as a screen for anti-cancer activity. Cells are grown in 96 well plates and exposed to the test compound for 48 hours. Compounds are tested at a single concentration, which is 10^-5 M for most compounds. The reported endpoint is percent growth (GI% or GIPRCNT), where numbers from 0 - 100% represent growth inhibition, and numbers from -100% - 0 represent cell death. For example, a value of 40 represents 60% growth inhibition. A value of 0 means no net growth occurred over the course of the experiment. A value of -40 indicates 40% of cells at the beginning of the experiment died by the end of the experiment. A value of -100 means all cells are dead at the end of the experiment.
NCI-60 Human Tumor Cell Lines Screen was performed using the standard one-dose NCI protocol, which is described in more detail at https://dtp.cancer.gov/discovery_development/nci-60/default.htm.
Compounds with GIPRCNT values below 10 were considered active. Activity score was based on GIPRCNT using the following formula: […]
Score is 0 for GIPRCNT values of 100 or above, 50 for GIPRCNT values of 0, and 100 for GIPRCNT values of -100.

SMILES	growth
COc1ccc(-c2nnc(COc3ccc(NC(=O)Nc4cccc(C(F)(F)F)c4)cc3F)o2)cc1	43.4%
CCC(OC(=O)CC(C)C)c1ccccc1 (stereo not given)	93.3%
COc1ccc(C2C=C(c3ccc(Cl)cc3)N=C3SC=CN32)c(Br)c1 (stereo not given)	112%
S=C(Cc1ccc(-c2ccccc2)cc1)N1CCOCC1	96%
COc1ccc(CSc2nc3cc(OC)c(OC)cc3c(=O)n2-c2ccc(OC)cc2OC)cc1	80.6%
Cc1ccc(NS(=O)(=O)c2ccccc2)c(NS(=O)(=O)c2ccccc2)c1	109%
CC(C)c1[nH]nc2c(NCc3ccc(-c4ccccn4)cc3)nc(SCCN)nc12	10.3%
c1ccc(C2CCCCC2)c(OCCCCCN2CCNCC2)c1	72.6%
O=C(Nc1cccc([N+](=O)[O-])c1)NN1CCCCCC1	111%
Cc1cccc2c1O/C(=C\c1ncc([N+](=O)[O-])n1C)C2=O	-17.9% (active)
Cc1ccc(C2C=C(c3ccc(Cl)cc3)N=C3SC=CN32)c(Br)c1 (stereo not given)	85.5%
COc1cc(C2C(C#N)=C(c3c[nH]c4ccccc34)Nc3nc(N)[nH]c(=O)c32)cc(OC)c1OC (stereo not given)	104%
O=C1CC[C@@H](C(=O)N[C@H]2CSSC[C@@H](C(=O)NCCc3ccccc3)NC(=O)[C@H](Cc3ccccc3)NC(=O)[C@@H]3CCCN3C(=O)[C@@H]3CCCN3C2=O)N1	115%
CCOc1ccc2c(c1)CC[C@@H]1[C@@H]2CC[C@]2(C)[C@@H](O)[C@@H](O)C[C@@H]12	91.4%
N=C(N)c1ccc(-c2ccc(-c3cccs3)s2)nc1	-13.1% (active)
CCOC(=O)c1c(O)c2cc(-c3ccccc3)nc(OCC)c2c(=O)n1C	122%
Fc1ccc(Nc2ccnc(N3CCN(c4ccnc5cc(Cl)ccc45)CC3)n2)cc1	65.5%
COc1cc(/C=C/C(=O)c2cc(-c3ccc(F)cc3)ccc2O)cc(OC)c1OC	93.6%
CNC(=O)c1cc(Oc2ccc(NC(=O)Nc3ccc(Cl)c(C(C)(C)C)c3)c(F)c2)ccn1	107%
COc1cccc2c1O/C(=C\c1ncc([N+](=O)[O-])n1C)C2=O	23.9%

SMILES	growth
CCCCNC(=O)Oc1ccc(/C(=C(\C)c2ccc(OC)cc2)c2ccc(OCCN3CCCCC3)cc2)cc1	87.6%
COc1ccc(C(C)=O)cc1N1C(=O)C2C(C1=O)C1(c3ccccc3)C(=O)C2(c2ccccc2)C(c2ccc(C)cc2)=C1c1ccc(C)cc1 (stereo not given)	27.6%
Cc1ccc(-c2cc(-c3cccc(Nc4ccnc5cc(Cl)ccc45)c3)nc3nc(N)[nH]c(=O)c23)cc1	91.3%
C/C(=N\NC(=S)N1CCCC1)c1ccccn1	6.18% (active)
CCOc1nc(-c2ccccc2)cc2c(O)c(C(=O)NC(C)C)[nH]c(=O)c12	120%
O=C/C=C/c1ccc([N+](=O)[O-])cc1Cl	89.1%
CCc1c(C(=O)NCc2c(O)ccc3cccc(O)c23)[nH]c(C)c1C(C)=O	69.5%
COc1ccc(N2CCN(c3nc(-c4ccccc4)c(C#N)c(=O)[nH]3)CC2)cc1	94.6%
COc1ccccc1NC1=C(N2CCCCC2)C(=O)c2ccccc2C1=O	80.9%
CCN(CC)CCCOC(=O)Nc1ccccc1Cl	129%
COc1cc(-c2nc3cc(Cl)c(Cl)cc3[nH]2)ccc1OCC(=O)NN	79.1%
NCCNc1ccc2cc(-c3nc4ccccc4[nH]3)c(=O)oc2c1	103%
Cc1cc(/C=C2\SC(=Nc3ccccc3)N(C3CCCC3)C2=O)c(C)n1-c1ccc(Cl)cc1	-55% (active)
O=C(CCCC(=O)N/N=C/c1cc(Cl)ccc1O)N/N=C\c1cc(Cl)ccc1O	23.7%
COCCNCC(O)Cn1c2ccc(Cl)cc2c2cc(Cl)ccc21 (stereo not given)	-20.1% (active)
C(=C\c1nc2ccccc2s1)/c1ccc(N2CCOCC2)s1	79.7%
COC(=O)c1ccc(Cn2ccc(=O)[nH]c2=O)cc1	116%
CCOCC[P+](c1ccccc1)(c1ccccc1)c1ccccc1	82%
COc1c(C)c(C)c(OC)c2c1[nH]c(=O)c1c3cccnc3cn21	153%
COc1cc(C2C=C(c3ccc(Cl)c(Cl)c3)N=C3SC(C)=CN32)cc(OC)c1OC (stereo not given)	81.8%
